From PubChem BioAssay AID1645856 (Buhrlage Lab, Dana-Farber Cancer Institute and Novartis …, 2021)
Among all 47,000 compounds or so, about 510 (1.1%) were called active. Cut-off read from the data, not from the text of the source: active = inhibition above about 30%; inactive = the rest. This excerpt belongs to a sample that is enriched for actives.

target: Ubiquitin carboxyl-terminal hydrolase 10 (Homo sapiens) (UniProt Q14694); test: blocks human USP10 ubiquitin-rhodamine cleavage (AID 1645856); conditions: purified USP10, Ub-rhodamine fluorescence, 60 min; at 20 µM; hits give high values
Sequence (Q14694 whole entry, looked up): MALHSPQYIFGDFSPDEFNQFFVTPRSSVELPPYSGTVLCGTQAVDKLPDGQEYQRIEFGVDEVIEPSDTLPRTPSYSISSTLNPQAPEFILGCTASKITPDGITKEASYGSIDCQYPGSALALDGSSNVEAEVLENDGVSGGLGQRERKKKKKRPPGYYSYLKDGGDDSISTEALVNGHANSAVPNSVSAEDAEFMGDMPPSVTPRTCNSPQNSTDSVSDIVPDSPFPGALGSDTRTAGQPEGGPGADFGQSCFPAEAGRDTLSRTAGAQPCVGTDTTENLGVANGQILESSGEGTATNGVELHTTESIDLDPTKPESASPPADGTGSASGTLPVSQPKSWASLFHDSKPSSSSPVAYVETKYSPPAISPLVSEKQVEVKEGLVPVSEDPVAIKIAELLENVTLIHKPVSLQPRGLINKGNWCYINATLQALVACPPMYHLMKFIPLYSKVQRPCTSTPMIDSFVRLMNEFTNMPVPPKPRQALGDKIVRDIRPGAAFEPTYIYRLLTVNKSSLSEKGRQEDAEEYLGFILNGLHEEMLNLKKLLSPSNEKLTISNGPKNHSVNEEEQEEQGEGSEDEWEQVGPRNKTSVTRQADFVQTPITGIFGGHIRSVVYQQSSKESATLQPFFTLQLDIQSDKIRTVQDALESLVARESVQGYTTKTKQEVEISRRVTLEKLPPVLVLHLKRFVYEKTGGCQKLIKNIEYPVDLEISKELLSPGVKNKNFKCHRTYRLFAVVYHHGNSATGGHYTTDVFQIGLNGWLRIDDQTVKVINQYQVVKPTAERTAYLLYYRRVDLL

inhibition, inactive:
COc1cccc(CNC(=O)c2nnn(CC(=O)Nc3cc(C)ccc3C)c2N)c1 29.8%, COc1ccc(/C=C(\C(=O)N(C)C2CCCCC2)n2ccccc2=O)cc1 -1.04%, COc1ccc(-c2cc(C(=O)Nc3ncc(C)s3)c3ccccc3n2)cc1OC -3.26%, CCN(CC)C(=O)CC[C@H]1CNC(=O)[C@@H]2[C@@H](CCN2CC2CC2)N1C -0.533%, CN(C)c1nccnc1C1CN(C(=O)c2cc(C(C)(C)C)[nH]n2)CCO1 (stereo not given) 4.78%, COc1ccc(Nc2cc(C(=O)N3CCC4(CC3)OCCO4)c3ccccc3n2)cc1 -0.645%, CC(C)NC(=O)c1cc(-c2cnc(-c3ccnn3C)nc2)cn1CC1CC1 -0.689%, O=C(NC1CCCC1)c1ccc(N2CCOc3ccccc32)s1 0.616%, c1ccc(OCCn2nc(C3CCN(C4CCOCC4)CC3)c3nccnc32)cc1 -0.0392%, CC1=C(C(=O)OCCOc2ccccc2)C(c2ccccc2OC(C)C)NC(=O)N1 (stereo not given) 5.16%, Cc1ccc(NC(=O)COC(=O)C2CC(=O)N(c3cccc(C)c3C)C2)cc1 (stereo not given) -7.32%, Cc1cccc(CNC(=O)C2CCc3nc(N4CCOCC4)ncc3C2)c1 (stereo not given) -3.24%, COc1cccc(NC(=O)COC(=O)c2ccc(OC)c(S(=O)(=O)Nc3cc(Cl)c(OC)cc3OC)c2)c1 0.441%, Cn1c(=O)c2c3c(cnc2n(C)c1=O)C(=O)CC(c1ccccc1)C3 (stereo not given) -1.08%, Cc1ccc(S(=O)(=O)N2CCCC2C(=O)N2CCN(c3cccc(Cl)c3)CC2)cc1 (stereo not given) 1.5%, COc1cnc(CSc2ccccc2)cc1OCC(=O)Nc1ccc2c(c1)OCO2 0.813%, CCOc1c(C)cnc2c1c(=O)n(CC(=O)N1CCC(C)CC1)c(=O)n2C -3.58%, O=C(c1ccc(N2CCCCC2)nn1)N(Cc1ccccc1)c1ccccn1 -1.8%, CNc1ccc(-c2noc([C@@H]3CCCN3C3CCN(C)CC3)n2)cn1 -0.38%, Cc1cccc(C(=O)NCc2nnc3ccccn23)c1 5.59%, CC(C)Cc1cc(-c2nn3c(-c4ccccc4Cl)nnc3s2)n[nH]1 13.8%, CC(C)CC(=O)Nc1ccc(-c2nc3ncccc3o2)cc1 1.25%, Cc1cc(=O)n(CC(=O)Nc2ccc3c(c2)OCO3)c2c1c(-c1ccccc1)nn2-c1ccccc1 25%, O=C(Cn1cccc(-c2nc(-c3ccccc3)no2)c1=O)Nc1ccccc1F -5.7%

inhibition, active:
C=C1CCC2[C@](C)(CCC[C@]2(C)C(=O)OC)[C@H]1CCc1ccoc1/C=C/C(=O)O (stereo not given in full) 46.4%
